# Values without a mark were called inactive. Inconclusive results are not listed. Calls of active or inactive are those of the source. Calls come from the whole dose curve; as a rule, active = well fitted curve in the direction sought with a large enough effect; inconclusive = small, poorly fitted or top-dose-only effect, or another doubt; inactive = no such curve, though single readings can be large; an effect the other way counts as inactive or inconclusive.
# Target: Cytochrome P450 3A4 (Homo sapiens) (UniProt P08684)
# Experiment: qHTS Assay for Inhibitors and Substrates of Cytochrome P450 3A4 (AID 884); note: potency is the fitted concentration of half-maximal effect; nearly all actives have a fitted effect of over 50% in size
# Conditions: recombinant CYP3A4, Luciferin-PPXE luminescence; series mostly up to 57.1 µM; activity change, negative = inhibition: at the top concentration
# Outline: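 20 nM human CYP3A4 with 25 uM Luciferin-PPXE (at KM) in 200 mM KPO4, preincubated 10 min with compound; NADPH regeneration started a 60 min RT reaction. Luciferin detected by luminescence, normalized to 57 uM ketoconazole as full inhibition.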
# Chain of Cytochrome P450 3A4 (Homo sapiens) (P08684 whole entry, looked up): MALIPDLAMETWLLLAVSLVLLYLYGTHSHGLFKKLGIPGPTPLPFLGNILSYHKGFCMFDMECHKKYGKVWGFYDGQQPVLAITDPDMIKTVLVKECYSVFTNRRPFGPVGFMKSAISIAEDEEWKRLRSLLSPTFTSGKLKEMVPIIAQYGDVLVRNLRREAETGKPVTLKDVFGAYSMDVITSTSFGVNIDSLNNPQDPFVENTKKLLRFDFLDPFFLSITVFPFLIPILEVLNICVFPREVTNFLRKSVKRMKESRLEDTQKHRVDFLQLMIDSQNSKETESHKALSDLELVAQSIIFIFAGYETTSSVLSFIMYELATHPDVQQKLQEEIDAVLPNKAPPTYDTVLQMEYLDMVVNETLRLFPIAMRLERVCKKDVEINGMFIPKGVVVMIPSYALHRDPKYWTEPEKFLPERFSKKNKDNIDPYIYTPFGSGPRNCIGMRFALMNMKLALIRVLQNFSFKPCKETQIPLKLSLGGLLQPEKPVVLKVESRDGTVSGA
row,Compound,Potency
1,c1ccc(C2[C@H]3CN(Cc4cccnc4)[C@H](c4ccccc4)C34CC2(c2ccccc2)C4)cc1 (stereo not given in full),1.58 µM (active)
2,CCCCCCN(C(=O)CCCCCN1C(=O)NC(c2ccc(-c3ccccc3)cc2)C(C(=O)OCc2ccccc2)=C1C)C(C(=O)NCCCC)c1ccc(O)cc1 (stereo not given),10 µM (active)
3,COc1c(O)c(O)cc2c1oc1c3cc(C)ccc3oc(=O)c21,25.1 µM (active)
4,COC(=O)N1CC=CC1(C)C(=O)NCc1cc(F)cc(C(F)(F)F)c1 (stereo not given),15.8 µM (active)
5,CC(C)=CCC/C(C)=C/CO/N=C1/C[C@@H](O)[C@@H](O)[C@@H]2[C@@H]3C(=O)N(Cc4ccc5c(c4)OCO5)C(=O)[C@H]3CC[C@@H]12,1.58 µM (active)
6,CCC1=C2CC[C@H]3C(=O)N(C)C(=O)[C@H]3[C@H]2[C@@]2(Cc3ccccc3)C(=NCC3CC3)OC(=O)N2C1=O,5.01 µM (active)
7,CCC1=C2CC[C@H]3C(=O)N(CC(=O)OC)C(=O)[C@H]3[C@H]2[C@@]2(Cc3ccccc3)C(=NCCOC)OC(=O)N2C1=O,12.6 µM (active)
8,O=C1[C@H]2[C@H]3[C@H](O)[C@H](O)C/C(=N/OC[C@@H](O)COCc4ccco4)[C@@H]3CC[C@@H]2C(=O)N1Cc1ccc2c(c1)OCO2,3.16 µM (active)
9,CCC1=C(OC(=O)N(CC)CC)N2C(=O)OC(=NCCc3c[nH]c4ccccc34)[C@]2(Cc2ccccc2)[C@H]2C1=CC[C@H]1C(=O)N(CC)C(=O)[C@H]12,2 µM (active)
10,CCC1=C2CC[C@H]3C(=O)N(c4ccccc4)C(=O)[C@H]3[C@H]2[C@@]2(Cc3ccccc3)C(=NCCOC)OC(=O)N2C1=O,7.94 µM (active)
11,COC(=O)C/C=C\[C@@H](C)[C@@H](/C=N\OC[C@@H]1O[C@H](c2ccccc2)C=C[C@@H]1Oc1ccc(OC)cc1)OC,3.16 µM (active)
12,CCC1=C(OC(=O)N(CC)CC)N2C(=O)OC(=NCC3CC3)[C@]2(Cc2ccccc2)[C@H]2C1=CC[C@H]1C(=O)N(c3ccccc3)C(=O)[C@H]12,2.51 µM (active)
13,CCC1=C(OC(=O)N(CC)CC)N2C(=O)OC(=NCC3CC3)[C@]2(Cc2ccccc2)[C@H]2C1=CC[C@H]1C(=O)N(CC)C(=O)[C@H]12,5.01 µM (active)
14,CCC1=C(OC(=O)N(CC)CC)N2C(=O)OC(=NCC(=O)OC)[C@]2(C)[C@H]2C1=CC[C@H]1C(=O)NC(=O)[C@H]12,12.6 µM (active)
15,O=C(N/N=C1/C[C@@H](O)[C@@H](O)[C@@H]2[C@@H]3C(=O)N(Cc4ccc5c(c4)OCO5)C(=O)[C@H]3CC[C@@H]12)OCc1ccccc1,1.26 µM (active)
16,COc1cccc([C@H]2Oc3ccc(OC)cc3/C(=N\OC[C@@H](O)[C@@H]3O[C@@H]4OC(C)(C)O[C@@H]4[C@H]3O)[C@@H]2O)c1,3.98 µM (active)
17,CCC1=C2CC[C@H]3C(=O)N(CC)C(=O)[C@H]3[C@H]2[C@@]2(Cc3ccccc3)C(=NCc3ccccc3)OC(=O)N2C1=O,3.16 µM (active)
18,COC(=O)[C@@H]1C[C@H]2CC[C@H](O)C[C@H]2N1Cc1ccccc1OC(=O)c1cccs1,2.51 µM (active)
19,CN1C[C@@H]2C(c3ccc(C(F)(F)F)cc3)C3(c4cccnc4)CC2(C3)[C@H]1c1ccccc1 (stereo not given in full),7.94 µM (active)
20,N#Cc1ccc(C23CC4(C2)[C@H](CN(Cc2cccnc2)[C@@H]4c2ccccc2)C3c2ccccc2)cc1 (stereo not given in full),3.98 µM (active)
21,O=C(O)c1sccc1S(=O)(=O)Nc1ccccc1N1CCCCC1,15.8 µM (active)
22,O=C1[C@H]2[C@H]3[C@H](O)[C@H](O)C/C(=N/OC[C@@H](O)COCc4ccco4)[C@H]3CC[C@@H]2C(=O)N1Cc1ccc2c(c1)OCO2,3.16 µM (active)
23,CCC1=C2CC[C@H]3C(=O)N(C)C(=O)[C@H]3[C@H]2[C@@]2(Cc3ccccc3)C(=NCCc3c[nH]c4ccccc34)OC(=O)N2C1=O,1.26 µM (active)
24,CCC1=C(OC(=O)N(CC)CC)N2C(=O)OC(=NCCOC)[C@]2(C)[C@H]2C1=CC[C@H]1C(=O)N(CC)C(=O)[C@H]12,7.94 µM (active)
25,C=C(C)C(O)/C=C/c1cccc(OC)c1 (stereo not given),3.98 µM (active)
26,O=C1C[C@@H](O)[C@@H](O)[C@H]2[C@@H]3C(=O)N(Cc4ccc5c(c4)OCO5)C(=O)[C@@H]3CC[C@H]12,3.98 µM (active)
27,COc1c(O)c(O)cc2c1oc1c3ccccc3oc(=O)c21,25.1 µM (active)
28,COC(=O)C/C=C\[C@@H](C)[C@@H](/C=N\O[C@@H](C)c1cn([C@H](CO)Cc2ccccc2)nn1)OC,3.98 µM (active)
29,Cn1c(N)c(C(=O)COC(=O)c2cc(-c3ccco3)nc3ccccc23)c(=O)n(Cc2ccccc2)c1=O,10 µM (active)

# Target: Cytochrome P450 3A4 (Homo sapiens) (UniProt P08684)
# Experiment: qHTS Assay for Activators of Cytochrome P450 3A4 (AID 885); note: nearly all actives have a fitted effect of over 65% in size
# Conditions: recombinant CYP3A4, Luciferin-PPXE luminescence, 60 min; series mostly up to 57.1 µM; activity change, positive = activation: at the top concentration
# Outline: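 Steps: enzyme/substrate mix dispensed; compound added, 10 min RT; NADPH regeneration solution added, 60 min RT; luciferin detection buffer stops reaction; 20 min later luminescence measured.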
row,Compound,"activity change, positive = activation [%]"
1,CCC1=C(OC(=O)N(CC)CC)N2C(=O)OC(=NCC3CC3)[C@]2(C)[C@H]2C1=CC[C@H]1C(=O)N(CC(=O)OC)C(=O)[C@H]12,-87.2
